Assay [1] is described as follows: qHTS of pediatric cancer cell lines to identify multiple opportunities for drug repurposing: Primary screen for TC32 cells (AID 1347089). Further: nearly all actives have a fitted effect of over 60% in size. A digest of the protocol:
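TC32 cells, 500-1,000/well in growth medium, compound-treated 48 h at 37 °C; viability from CellTiter-Glo luminescence. Primary screen: MIPE 11-point (0.78 nM–46 µM final), NPC 8-point (0.59 nM–46 µM final); confirmatory at 11-point dilutions.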
On the technique in general: qHTS replaces the single test concentration by a dilution series.

The nature of assay [2]: qHTS of pediatric cancer cell lines to identify multiple opportunities for drug repurposing: Primary screen for DAOY cells (AID 1347090). Further: nearly all actives have a fitted effect of over 55% in size. In short, it runs like this: (§1)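 Eight- or eleven-point concentration series, 48 h treatment at 37 degrees C in growth media; readout CellTiter-Glo luminescence. Potency and efficacy were taken from the concentration-response curves.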
A short description of assay [3]: qHTS of pediatric cancer cell lines to identify multiple opportunities for drug repurposing: Primary screen for SJ-GBM2 cells (AID 1347091). A digest of the protocol: as §1
Assay [4] is described as follows: qHTS of pediatric cancer cell lines to identify multiple opportunities for drug repurposing: Primary screen for A673 cells (AID 1347092). Further: nearly all actives have a fitted effect of over 45% in size. In short, it runs like this:
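A673 cells (500-1,000 cells/well) were treated 48 hours at 37 degrees C with compounds at 11-point (0.78 nM to 46 µM) or 8-point (0.59 nM to 46 µM) dilutions. Viability read by CellTiter-Glo luminescence; concentration-response curves fitted.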

Assay [5] in a line: qHTS of pediatric cancer cell lines to identify multiple opportunities for drug repurposing: Primary screen for SK-N-MC cells (AID 1347093). In short, it runs like this:
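Metabolically active cells were quantified by ATP-dependent luminescence (CellTiter-Glo, 15 min at room temperature) following 48 h treatment. Cells had been plated at 500-1,000 per well and settled for 5 h beforehand.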

Assay [6] is described as follows: qHTS of pediatric cancer cell lines to identify multiple opportunities for drug repurposing: Primary screen for BT-37 cells (AID 1347094). A digest of the protocol: (§2)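 Quantitative HTS format: each compound titrated (MIPE 11 points from 0.78 nM, NPC 8 points from 0.59 nM) onto cells plated 5 hours earlier. After 48 h at 37 degrees C, CellTiter-Glo luminescence was recorded.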

Assay [7] is described as follows: qHTS of pediatric cancer cell lines to identify multiple opportunities for drug repurposing: Primary screen for NB-EBc1 cells (AID 1347095). In short, it runs like this: as §2
A short description of assay [8]: qHTS of pediatric cancer cell lines to identify multiple opportunities for drug repurposing: Primary screen for U-2 OS cells (AID 1347096). Further: nearly all actives have a fitted effect of over 50% in size. In short, it runs like this:
(§3)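 Cells (500-1,000/well) in growth media were settled 5 h at 37 degrees C, then given compounds for 48 h. Viability was read as CellTiter-Glo luminescence. Primary runs used MIPE at 11 points (0.78 nM-46 µM) and NPC at 8 points (0.59 nM-46 µM); follow-ups used 11 points.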

Assay [9] can be described thus: qHTS of pediatric cancer cell lines to identify multiple opportunities for drug repurposing: Primary screen for Saos-2 cells (AID 1347097). Further: nearly all actives have a fitted effect of over 40% in size. In short, it runs like this: as §2
Assay [10] is described as follows: qHTS of pediatric cancer cell lines to identify multiple opportunities for drug repurposing: Primary screen for SK-N-SH cells (AID 1347098). Further: nearly all actives have a fitted effect of over 65% in size. A digest of the protocol: (§4)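 Cells (500-1,000/well) rested 5 h, then received compounds for 48 h; metabolically active cells were measured by CellTiter-Glo luminescence. Final concentrations spanned up to 46 µM (MIPE, 11-point) or 0.59 nM-46 µM (NPC, 8-point) in primary screens, 11-point in follow-ups.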

A short description of assay [11]: qHTS of pediatric cancer cell lines to identify multiple opportunities for drug repurposing: Primary screen for NB1643 cells (AID 1347099). Further: nearly all actives have a fitted effect of over 50% in size. A digest of the protocol:
as §2

The nature of assay [12]: qHTS of pediatric cancer cell lines to identify multiple opportunities for drug repurposing: Primary screen for LAN-5 cells (AID 1347100). In short, it runs like this:
as §3

Assay [13] can be described thus: qHTS of pediatric cancer cell lines to identify multiple opportunities for drug repurposing: Primary screen for BT-12 cells (AID 1347101). Further: nearly all actives have a fitted effect of over 25% in size. In short, it runs like this:
as §4

Assay [14] is described as follows: qHTS of pediatric cancer cell lines to identify multiple opportunities for drug repurposing: Primary screen for Rh18 cells (AID 1347102). Further: nearly all actives have a fitted effect of over 65% in size. A digest of the protocol:
as §3

Assay [15] in a line: qHTS of pediatric cancer cell lines to identify multiple opportunities for drug repurposing: Primary screen for OHS-50 cells (AID 1347103). Further: nearly all actives have a fitted effect of over 40% in size. A digest of the protocol:
as §4

Assay [16] can be described thus: qHTS of pediatric cancer cell lines to identify multiple opportunities for drug repurposing: Primary screen for RD cells (AID 1347104). Further: nearly all actives have a fitted effect of over 55% in size. A digest of the protocol: as §2

For eleven compounds, Potency results are on record in PubChem BioAssay (NCATS).

SMILES strings stand for the structures. Inconclusive results are not listed. Active and inactive are the calls of the source. The call rests on the fitted dose curve; in most records, active means well fitted curve in the direction sought with a large enough effect; inconclusive means small, poorly fitted or top-dose-only effect, or another doubt; inactive means no such curve, though single readings can be large; an effect the other way counts as inactive or inconclusive.
Potency means the concentration at half of the fitted maximal effect.

Turning to `C#Cc1cccc(Nc2ncnc3cc(OC)c(OCCCCCCC(=O)NO)cc23)c1`, the Potency in [1] is 5230 nM (active); in [2], 59 nM (active); in assay [3] it was 118 nM (active); in assay [4] it was 9.3 nM (active); in [5], 11.8 nM (active); in [6], 611 nM (active). The Potency in [7] is 148 nM (active); in [8] it was 1480 nM (active); in [9], 209 nM (active); in [10], 121 nM (active); in assay [11], 74.3 nM (active); in assay [12] it was 332 nM (active). For the same compound, the Potency in assay [13] is 2170 nM (active); in assay [14], 469 nM (active); in assay [15] it was 485 nM (active).
Consider `CNC(=O)c1ccc(N2C(=S)N(c3cnc(C#N)c(C(F)(F)F)c3)C(=O)C23CCC3)cc1F`, for which the Potency result in [1] and in [9] was “inactive” in each case. For the same compound, the Potency in assay [2] was 935 nM (active); in assay [3] it was 7430 nM (active); in [4], 1480 nM (active); in assay [5], 1050 nM (active); in assay [6], 19300 nM (active); in [7], 7430 nM (active). Further, the Potency is 14800 nM (active) in assay [8]; 1210 nM (active) in assay [10]; 3320 nM (active) in assay [11]; 19300 nM (active) in [13]; 5900 nM (active) in assay [16].
Regarding `Cc1ccc(-c2ncn(-c3ccc(Nc4nccc(-c5cccc(N6CCOCC6)c5)n4)cc3)n2)cn1`, the Potency in [1] is 330 nM (active); in assay [2] it was 187 nM (active); in assay [3] it was 105 nM (active); in assay [4], 93.5 nM (active); in assay [5] it was 66.2 nM (active); in assay [6], 122 nM (active). Further, the Potency in assay [7] was 209 nM (active); in assay [8], 235 nM (active); in assay [9], 93.5 nM (active); in assay [10], 383 nM (active); in [11] it was 52.6 nM (active); in [12], 66.2 nM (active). The Potency in assay [13] is 122 nM (active); in assay [14], 52.6 nM (active); in assay [15] it was 217 nM (active); in [16], 105 nM (active).
Regarding `Cc1nc(Nc2n[nH]c3c2CN(C(=O)N[C@H](CN(C)C)c2ccccc2)C3(C)C)c2sccc2n1`, the Potency in [1] is 739 nM (active); in assay [2] it was 11800 nM (active); in [3], 1050 nM (active); in [4], 14.8 nM (active); in assay [5], 33.2 nM (active); in [6] it was 611 nM (active). In addition, the Potency is 10500 nM (active) in [7]; 9350 nM (active) in assay [8]; 1660 nM (active) in assay [9]; 17100 nM (active) in assay [10]; 935 nM (active) in [11]; 418 nM (active) in [12]. The values for the Potency in [13], in assay [15] and in assay [16] were 2430 nM (active), 3.2 nM (active) and 2960 nM (active), respectively.
Consider `CC(C)c1nn(-c2c(Cl)cccc2Cl)c2nc(Cc3ccc(OCCO)cc3)[nH]c(=O)c12`, for which the Potency in [1] is 131 nM (active); in assay [2], 74.3 nM (active); in [3] it was 41.8 nM (active); in [4], 37.2 nM (active); in assay [5], 41.8 nM (active); in assay [6], 96.8 nM (active). Moreover, the Potency in [7] is 93.5 nM (active); in assay [13] it was 54.4 nM (active); in assay [15] it was 54.4 nM (active); in assay [16] it was 132 nM (active). In addition, the Potency result in assay [8] was “inactive”.
`COc1cc2c(Oc3ccc(NC(=O)C4(C(=O)Nc5ccc(F)cc5)CC4)cc3F)ccnc2cc1OCCCN1CCOCC1`: the Potency in assay [1] was 5870 nM (active); in assay [2] it was 18700 nM (active); in assay [3], 11.8 nM (active); in [4] it was 2350 nM (active); in assay [5], 743 nM (active); in assay [6], 27300 nM (active). Besides, the Potency in [7] is 4180 nM (active); in assay [8] it was 14800 nM (active); in [9] it was 2640 nM (active); in assay [10], 2410 nM (active); in assay [11] it was 6620 nM (active); in [12], 372 nM (active). The Potency in [13] is 19300 nM (active); in assay [14], 4690 nM (active); in assay [15], 385 nM (active); in assay [16] it was 8330 nM (active).
For the compound `Cc1cc(N2CCOCC2)cc2[nH]c(-c3c(NC[C@@H](O)c4cccc(Cl)c4)cc[nH]c3=O)nc12`, the Potency in assay [1] is 739 nM (active); in assay [2], 935 nM (active); in assay [3] it was 16600 nM (active); in assay [4], 296 nM (active); in [5] it was 11.8 nM (active); in [6] it was 24300 nM (active). Besides, the Potency in assay [7] is 590 nM (active); in assay [8] it was 18700 nM (active); in assay [9], 83.3 nM (active); in assay [10], 215 nM (active); in [11] it was 332 nM (active); in [12] it was 296 nM (active). For the same compound, the Potency in assay [13] was 24300 nM (active); in assay [14] it was 18700 nM (active); in assay [15], 96.8 nM (active); in [16], 590 nM (active).
Take `Nc1ncnc2c1c(-c1cnc3[nH]ccc3c1)nn2C1CCCC1`: the Potency in assay [1] is 5870 nM (active); in assay [2] it was 3720 nM (active); in assay [3] it was 132 nM (active); in assay [4] it was 1870 nM (active); in assay [5] it was 66.2 nM (active); in assay [6] it was 1720 nM (active). Besides, the Potency was 469 nM (active) in assay [7]; 2350 nM (active) in assay [8]; 935 nM (active) in assay [9]; 2150 nM (active) in assay [10]; 5900 nM (active) in assay [11]; 1050 nM (active) in assay [12]. The Potency is 1370 nM (active) in assay [13], 68.5 nM (active) in assay [15] and 1870 nM (active) in [16].
In the case of `CC(=O)SC[C@@H](C)C(=O)N1CCC[C@H]1C(=O)N[C@@H](Cc1ccccc1)C(=O)O`, the Potency result in [1], in assay [2], in assay [3], in assay [4], in assay [5] and in [6] was “inactive” throughout. Moreover, the Potency result in assay [7], in assay [8], in assay [9], in assay [10], in assay [11] and in [12] was “inactive” in each case. Moreover, the Potency result in assay [13], in assay [14] and in [15] was “inactive” in each case.
With `Nc1ccccc1NC(=O)c1ccc(CNC(=O)OCc2cccnc2)cc1`, the Potency in assay [1] was 8290 nM (active); in assay [2] it was 4690 nM (active); in assay [3] it was 4180 nM (active); in assay [4], 1480 nM (active); in [5], 93.5 nM (active); in assay [6], 3850 nM (active). For the same compound, the Potency in [7] was 1320 nM (active); in assay [8], 1870 nM (active); in assay [9], 2350 nM (active); in assay [10], 17100 nM (active); in assay [11], 1870 nM (active); in assay [12], 833 nM (active). For the same compound, the Potency in [13] was 7690 nM (active); in assay [14] it was 2960 nM (active); in assay [15], 863 nM (active); in [16], 5260 nM (active).
As for `CN(C)Cc1c(C(=O)NCCOc2ccc(C(=O)NO)cc2)oc2ccccc12`, the Potency is 5870 nM (active) in [1]; 3720 nM (active) in assay [2]; 1050 nM (active) in [3]; 935 nM (active) in [4]; 743 nM (active) in assay [5]; 1930 nM (active) in [6]. Besides, the Potency in [7] was 662 nM (active); in assay [9] it was 2960 nM (active); in assay [10] it was 2410 nM (active); in assay [11] it was 935 nM (active); in [12] it was 469 nM (active); in [13], 3850 nM (active). Moreover, the Potency was 590 nM (active) in assay [14] and 769 nM (active) in assay [15].
